Consider five compounds from PubChem BioAssay AID1469 (National Center for Advancing Translational Sciences (NCATS), 2008).

The campaign covered roughly 280,000 compounds. About 180 (0.064%) were called active. This is one part of a sample in which actives are shown more often than they occur. Calls follow the shape of the dose curve; as a rule, active = well fitted inhibition curve with a large enough effect; inconclusive = small, poorly fitted or top-dose-only effect, or effect the other way; inactive = flat fitted curve, though single readings scatter.
Potency is read from the fitted curve at half-maximal effect.

Chain of Thyroid hormone receptor beta (Homo sapiens) (P10828 whole entry, looked up): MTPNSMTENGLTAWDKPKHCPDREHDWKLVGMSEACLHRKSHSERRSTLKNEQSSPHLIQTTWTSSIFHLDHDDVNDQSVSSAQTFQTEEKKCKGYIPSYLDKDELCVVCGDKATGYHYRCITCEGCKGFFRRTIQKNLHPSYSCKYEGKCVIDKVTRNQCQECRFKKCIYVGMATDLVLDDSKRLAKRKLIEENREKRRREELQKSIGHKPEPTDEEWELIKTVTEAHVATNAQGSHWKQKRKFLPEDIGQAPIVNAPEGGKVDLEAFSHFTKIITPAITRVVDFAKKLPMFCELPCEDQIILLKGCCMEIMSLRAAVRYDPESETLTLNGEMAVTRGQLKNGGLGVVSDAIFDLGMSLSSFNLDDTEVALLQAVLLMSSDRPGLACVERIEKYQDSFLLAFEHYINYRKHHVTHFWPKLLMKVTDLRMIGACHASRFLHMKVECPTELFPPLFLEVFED

For this test, the target named is Thyroid hormone receptor beta (Homo sapiens) (UniProt P10828). The test can be described thus: qHTS for Inhibitors of the Interaction of Thyroid Hormone Receptor and Steroid Receptor Coregulator 2. Also: nearly all actives have a fitted effect of over 50% in size.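 As to activity change, negative = inhibition: plate controls were bound peptide for no effect and peptide without receptor for full effect.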 The following applies: TRbeta-SRC2 peptide binding, fluorescence polarization, receptor liganded with 1 µM T3; series mostly up to 201 µM; activity change, negative = inhibition: at the top concentration. The source says:
NIH Molecular Libraries Probe Production Network [MLPCN]
NIH Chemical Genomics Center [NCGC]
Assay Provider: R. Kip Guy, St. Jude Children's Research Hospital
Thyroid receptor (TR) regulates many homeostatic processes including basal metabolism, cardiovascular function, body weight, and lipid trafficking. TR modulators are potential therapeutics for obesity and hyperlipidemias but current thyroid analogs have undesirable side effects, particularly cardiac stimulation. To identify inhibitors that specifically prevent the interaction of TR with the steroid receptor coregulator 2 (SRC2), a fluorescence polarization assay was screened. This assay detects interaction of the ligand-binding domain of human TRb with a Texas Red labeled SRC2 peptide, corresponding to a 20 amino acid region of the nuclear receptor interaction domain (Arnold et al., 2006). Small molecule inhibitors that block the interaction of TR and SRC2 are detected by a decrease in fluorescence polarization.
Arnold, L. A.; Estebanez-Perpina, E.; Togashi, M.; Shelat, A.; Ocasio, C. A.; McReynolds, A. C.; Nguyen, P.; Baxter, J. D.; Fletterick, R. J.; Webb, P.; Guy, R. K. A high-throughput screening method to identify small molecule inhibitors of thyroid hormone receptor coactivator binding. Sci STKE 2006, p 13.
NCGC Assay Protocol Summary:
For screening, 5 uL/well 0.6 uM TRb and 20 nM SRC2 Texas Red in protein buffer (20mM Tris hydrochloride, 100mM NaCl, 10% glycerol, 1mM EDTA, 0.01% NP-40, 1mM DTT, 1uM T3 and 5% DMSO) was dispensed into black solid 1536-well plates (Grenier) using a solenoid-based dispenser. Following transfer of 23 nL compound or DMSO vehicle by a pin tool, the plates were centrifuged 15 s at 1000 RPM and incubated 5 hr at ambient temperature. The plates were read by an Envision (Perkin Elmer) to detect fluorescence polarization of SRC2 Texas Red (555 nm excitation and 632 nm emission). Data were normalized to unbound (all components except TRb) and bound SRC2 Texas Red controls. In this assay, we provide % activity data for each concentration as well as potencies for the active compounds.
Keywords: NIH Roadmap, MLPCN, MLI, MLSMR, qHTS, NCGC, qHTS, thyroid hormone receptor, steroid receptor coactivator, fluorescence polarization
On the technique in general: Quantitative high-throughput screening tests each substance at several concentrations.
With `CC[N+](C)(CC)CCC[n+]1c(-c2ccccc2)c2cc(N)ccc2c2ccc(N)cc21`, the Potency is 44.7 µM (active).
For the compound `CCOP(=O)(SC(C)CC)SC(C)CC` (stereo not given), the “activity change, negative = inhibition” value is -2.05% (inactive).
`[Ga]#[As]`: the “activity change, negative = inhibition” value was 5.9% (inactive).
Consider `COc1nc(C)nc(NC(=O)NS(=O)(=O)c2ccccc2CCC(F)(F)F)n1`, for which the “activity change, negative = inhibition” value is -2.66% (inactive).
Regarding `Oc1ccc(C2(c3ccc(O)cc3)c3ccccc3-c3ccccc32)cc1`, the “activity change, negative = inhibition” value was 1.29% (inactive).
